Screens (PubChem)
Cycloheximide cs – counter-screen hit for Shiga toxin inhibitors, cycloheximide; AID 2314; max response, %; cell reporter, cycloheximide protein synthesis inhibition counterscreen; hit rate 12% among 300,000; in the data active means max response mostly above about 13%, no sharp cut-off; inactive means mostly below about 14%; further: read at 38.3 µM for the half of the compounds with a filed dose; 0% is about no effect
TbPYK inhibitor – blocks Trypanosoma brucei pyruvate kinase; Q57TT1; TbPYK enzyme, Kinase-Glo Plus ATP luminescence, 45 min; Potency, µM (titrated, usually from 76.8 µM), for inactives: top-dose activity, negative = inhibition, most hits filed as inhibitors; hit rate 0.12% among 410,000; AID 624173; further: potency means the concentration at half of the fitted maximal effect; on the % scale 0 is the no-effect control and ±100 the full control effect; nearly all actives have a fitted effect of over 50% in size
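Luminescence from Kinase-Glo Plus, added after a 45-minute room-temperature reaction, served as the end-point read-out. The enzyme and substrate were preincubated with compound before ADP (130 uM final) initiated turnover. Concentration-effect curves came from normalized qHTS data.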
RE007 growth inh – less growth of the S. pombe RE007 Vpr strain | S. pombe RE007 Vpr strain, BacTiter-Glo ATP luminescence, 24 h | Potency, µM (titrated, usually from 92.2 µM), without a hit: at the highest dose activity change, negative = less growth, most hits filed as inhibitors | hit rate 0.21% among 360,000 | AID 651644; active means well fitted falling curve with a large enough effect; inconclusive means small, poorly fitted or top-dose-only effect; inactive means no such curve, though single readings can be large or run the other way; further: potency means the concentration at half of the fitted maximal effect; on the % scale 0 is the no-effect control and ±100 the full control effect; nearly all actives have a fitted effect of over 50% in size
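Fission yeast strain RE007, carrying one chromosomally integrated HIV-1 vpr copy, was seeded at OD 0.01 in PMG+AL medium with 23 nL pinned compound. After 24 h at 30 °C and 99% humidity, viability was read by BacTiter-Glo luminescence.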
LmPK inhibitor – blocks Leishmania mexicana pyruvate kinase activity. Q27686. purified LmPK, Kinase-Glo ATP luminescence, 1 h. hit rate 0.37% among 290,000. Potency, µM (top dose mostly 57.5 µM), without a hit: top-dose activity change, negative = inhibition, usual class: inhibitors; further: potency means the concentration at half of the fitted maximal effect; on the % scale 0 is the no-effect control and ±100 the full control effect
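Purified LmPK (0.1 nM) converted ADP (0.1 mM) to ATP with PEP (0.5 mM) in imidazole buffer pH 7.2 with KCl and MgCl2, 1 h at room temperature. ATP was read by Kinase-Glo luminescence; data normalized to uninhibited and no-enzyme controls.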
Shiga inhibitor – Shiga toxin inhibition; Vero cells, Shiga toxin protein synthesis inhibition reporter; inhibition, % at 38.7 µM; hit rate 9.2% among 290,000; AID 2315; in the data active means inhibition mostly above about 28%, no sharp cut-off; inactive means mostly below about 43%; further: 0% is about no effect
Giardia FBPA inh – inhibitors of Giardia lamblia fructose-1,6-bisphosphate aldolase; purified Giardia FBPA; A8B2U2; hit rate 0.71% among 290,000; Potency, µM (series often up to 59.6 µM), for the others: at the highest dose activity, negative = inhibition, actives largely listed as inhibitors; further: potency means the concentration at half of the fitted maximal effect; on the % scale 0 is the no-effect control and ±100 the full control effect; nearly all actives have a fitted effect of over 55% in size
Target sequence (A8B2U2 whole entry, looked up): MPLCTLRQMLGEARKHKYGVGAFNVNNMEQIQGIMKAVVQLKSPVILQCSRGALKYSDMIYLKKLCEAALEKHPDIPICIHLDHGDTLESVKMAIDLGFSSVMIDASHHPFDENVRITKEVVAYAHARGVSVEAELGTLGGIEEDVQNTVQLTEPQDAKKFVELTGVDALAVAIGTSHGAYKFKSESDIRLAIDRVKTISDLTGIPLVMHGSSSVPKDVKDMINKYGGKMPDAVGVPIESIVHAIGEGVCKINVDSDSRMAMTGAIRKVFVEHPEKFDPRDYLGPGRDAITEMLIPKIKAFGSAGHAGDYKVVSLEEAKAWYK
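Giardia FBPA (40 nM reagent) was preincubated 10 min at RT with compound (up to 57.5 uM final), then substrate plus GAPDH/TPI/NAD/arsenate coupling system with diaphorase/resazurin was added; resorufin fluorescence (525/598 nm) was read after 20 min.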
Numbers without * were called inactive; u = inconclusive; x = no result given; [ ] = dose if it differs, or a comment. Only a selection was taken, and hits are over-represented in it overall. Unless noted, the call rests on the fitted dose curve; in most records, active means well fitted curve in the direction sought with a large enough effect; inconclusive means small, poorly fitted or top-dose-only effect, or another doubt; inactive means no such curve, though single readings can be large; an effect the other way counts as inactive or inconclusive.

SMILES | Cycloheximide cs | TbPYK inhibitor | RE007 growth inh | LmPK inhibitor | Shiga inhibitor | Giardia FBPA inh
COc1cc(CN(C(=O)COc2ccc(C)cc2)c2ccccn2)cc(OC)c1OC | x | -8% | x | x | x | x
COc1ccc(C(CNC(=O)c2[nH]c(C)c(C(C)=O)c2C)N2CCOCC2)cc1 (centres undefined) | x | 0% | 15% | x | x | x
CCOc1ccc(Cc2nc(-c3nonc3N)no2)cc1OCC | 2 | -4% | -13% | -4% | 19 | -3%
O=C(O)c1cnn2c1C(=O)N(Cc1cccs1)CC2 | -4 | 2% | 1% | -1% | 4 | 2%
CC1=CC(C)(C)N2C(=O)C(=Nc3ccc(O)cc3)c3cccc1c32 | -1 | -14% | -16% | -12% | 46* | 13µM*
CC(C)Cc1cc(C(=O)NCc2cccs2)no1 | 40* | 2% | -3% | -5% | 84* | -2%
O=C1COc2ccc(-c3cc(-c4ccc(F)cc4)c4c(n3)-c3ccccc3OC4)cc2N1 | x | -7% | x | x | x | x
Oc1cc2c(cc1O)[C@H]1c3ccc(O)c(O)c3OC[C@@]1(O)C2 | x | 5.6µM* | -27% | x | x | u
COc1ccc(/C=C2\CN(Cc3ccccc3)C/C(=C\c3ccc(OC)c(O)c3)C2=O)cc1O | 14* | 2% | 4% | -2% | -5 | -10%
CC(=O)CCc1c(C)[nH]c2ccccc2c1=O | -2 | 0% | -6% | 2% | -10 | -8%
CCc1ccccc1NC(=O)c1cnn(-c2ccccc2)c1C | 16* | -3% | 25% | -7% | 36* | 0%
CN(CCCN1CCOCC1)C(=O)c1cc(COc2ccc(F)cc2F)on1 | 8 | 0% | 4% | 5% | 16 | x
CN(CC1COc2ccccc2O1)C(=O)c1cc(COc2c(F)cccc2F)on1 (centres undefined) | 6 | -2% | -21% | -2% | 13 | x
O=C(NC(CO)(CO)CO)c1coc(=O)c(Br)c1 | 10 | -7% | 20% | 0% | 1 | -3%[12.9 µM]
CCOC(=O)c1cnc(-n2nc(C)cc2C)nc1N(C)C | 18* | 2% | 11% | -12% | 48* | 16%
CCCSc1nc2cc(C)c(C)cc2n1CC(O)CO (centres undefined) | 21* | 0% | -2% | -1% | 78* | -4%
Cn1c(-c2ccc3c(c2)OCO3)cnc1NC(=O)CCC(=O)NCCc1ccccc1 | 18* | -12% | -5% | 1% | 65* | 13%
CC(C)CCOCC(=O)Nc1cccc(C(=O)O)c1 | 105* | 2% | 14% | -1% | 120* | 15%
O=C(O)c1cc(-c2ccc(/C=C3/SC(=S)N(Cc4ccccc4)C3=O)o2)ccc1Cl | 29* | -13% | 3% | 8% | 63* | u
CCN1C(C(=O)c2ccccc2)=C(OC(=O)c2ccc(Cl)cc2)c2ccccc2S1(=O)=O | x | -5% | x | x | x | x
CC(=O)Nc1ccc(NC(=O)c2cc(-c3cc(C)cc(C)c3O)n[nH]2)cc1 | 23* | -2% | -4% | -4% | 32 | 2%
c1ccc(OCc2cc(-c3ccccc3)no2)cc1 | 53* | -5% | -2% | 2% | 76* | -1%
CC(=O)Nc1cccc(NC(=O)Nc2ccc(C(C)=O)cc2)c1 | -1 | 3% | -2% | 1% | 68 | -16%
COc1ccc(-c2ccc(CCC(=O)O)o2)cc1 | 25* | u | -27% | -9% | 41* | 6%
CC1CN=C(NC(=O)c2cccc([N+](=O)[O-])c2)S1 (centres undefined) | 28* | 1% | 0% | -9% | 26* | -30%
SMILES | Cycloheximide cs | TbPYK inhibitor | RE007 growth inh | LmPK inhibitor | Shiga inhibitor | Giardia FBPA inh
COc1ccc(OC)c(NC(=O)N2CCC3(CC2)Oc2ccccc2C(=O)N3Cc2ccccc2F)c1 | x | 1% | x | x | x | x
Nc1ccn(CC(=O)NCCNc2ccc([N+](=O)[O-])cn2)c(=O)n1 | x | -4% | -1% | x | x | x
Cc1ccc(Nc2nc3c(c(=O)[nH]c(=O)n3C)n2Cc2ccc(F)cc2)cc1 | 13* | 1% | 0% | 1% | 26* | 2%
CC(=O)Nc1ccc(NC(=O)C2CCN(S(=O)(=O)c3ccc4c(c3)CCCC(=O)N4)CC2)cc1 | x | -1% | x | x | x | x
NC(=O)Cc1ccc(C(=O)c2ccc(F)cc2)s1 | 25* | -5% | 8% | 1% | 20 | -3%
Cc1ccc(C(=O)NCCCN2CCOCC2)c(C)c1 | 20* | 0% | 8% | -2% | 42 | -3%
OCCCCNCc1ccc(OCc2ccc(Cl)cc2Cl)cc1 | -8 | -13% | 4% | 0% | -19 | -1%
CC1CCN(c2nc3c(S(=O)(=O)c4cccc(Cl)c4)nnn3c3ccsc23)CC1 | x | 5% | x | x | x | x
COc1ccc(NC(=O)C(=O)c2cc(C)n(-c3ccc(C)cc3)c2C)cc1Cl | x | 2% | x | x | x | x
Cc1cccc(-c2cc3nc(C)cc(=O)n3[nH]2)c1 | x | -1% | -2% | x | x | x
CCOc1ccccc1C(=O)Nc1cc2c(cc1N1CCOCC1)n(C)c(=O)n2C | x | -5% | x | x | x | x
CCc1nnc2c3ccccc3nc(N3CCN(c4cc(Cl)ccc4C)CC3)n12 | x | 1% | x | x | x | x
c1ccc(-c2nc(N3CCOCC3)s[n+]2-c2ccccc2)cc1 | 57* | 2.5µM* | x | -19% | 40* | 9%
O=c1sc2ccccc2n1CCOc1ccccc1 | 39* | -7% | -18% | 16% | 66* | 4%
NC(=O)NC(=O)CSc1nnc(-c2ccco2)n1Cc1ccccc1 | -6 | -11% | -7% | -4% | -22 | 5%
Cn1c(NC(=O)C[n+]2cc(-c3ccc(Cl)c(Cl)c3)n3c2CCC3)cc(=O)n(C)c1=O | -3 | -1% | 32µM* | -1% | -3 | 2%
O/N=C/c1cn(-c2ccccc2)nn1 | 27* | 7% | -3% | -4% | 37 | 1%
O=c1c2cc(NC(=S)NC3CCCCC3)ccc2nc2n1CCCCC2 | 2 | 0% | 1% | 2% | 12 | 4%
O=C(NC1CCOC1)c1cc(COc2cccc(C(F)(F)F)c2)on1 (centres undefined) | 41* | 9% | -6% | 0% | 66* | x
Cc1cccc(-c2nnc(SCC(=O)Nc3cc(C)on3)n2C)c1 | 1 | 2% | 2% | -5% | -8 | x
Cc1cccc(-c2nnc(-c3cccc(NC(=O)Cc4cccs4)c3)o2)c1 | 20* | 1% | 2% | 2% | 13 | -2%
O=C(NC(=S)NCCCN1CCOCC1)c1ccc(Br)cc1 | 21* | 3% | 9% | -2% | 25 | 2%
CCC(C)C(=O)N1CCCC(c2nc(-c3cccs3)no2)C1 (centres undefined) | 31* | 0% | -2% | -2% | 101* | 4%
CCOC(=O)c1csc(NC(=O)c2ccc(OC)c(OC)c2)n1 | -3 | -6% | 8% | 4% | -4 | 8%
O=C(Nc1ccc2oc(-c3cccnc3)nc2c1)c1ccc(-c2ccccc2OC(F)(F)F)o1 | x | -2% | x | x | x | x
CSc1ccccc1N=Cc1nc(-c2ccccc2)oc1O | 37* | -5% | -4% | -3% | 94* | -15%
Nc1nccc(/C=C/c2ccc(Cl)cc2)n1 | 44* | -22% | -26% | -24% | 72* | 0%
